# From PubChem BioAssay (NCATS)
# Unmarked numbers belong to inactive results. Results filed as inconclusive are left out. Active and inactive are the calls of the source. Calls come from the whole dose curve; as a rule, active = well fitted curve in the direction sought with a large enough effect; inconclusive = small, poorly fitted or top-dose-only effect, or another doubt; inactive = no such curve, though single readings can be large; an effect the other way counts as inactive or inconclusive.
# Key:
# [1] = molecular target: Cytochrome P450 3A4 (Homo sapiens) (UniProt P08684); assay: qHTS Assay for Inhibitors and Substrates of Cytochrome P450 3A4 (AID 884); note: nearly all actives have a fitted effect of over 50% in size; note: potency is the fitted concentration of half-maximal effect; for activity change, negative = inhibition: series mostly up to about 57 µM; % is set by controls: 0 for no effect and ±100 for the full control effect
# Summary of the method: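 Luminescent readout of luciferin produced by CYP3A4 (20 nM) dealkylation of Luciferin-PPXE, 25 uM (its KM). NADPH-driven reaction ran 60 min at RT after 10 min compound preincubation; data scaled to 57 uM ketoconazole as 100% inhibition.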
# [2] = molecular target: Cytochrome P450 3A4 (Homo sapiens) (UniProt P08684); assay: qHTS Assay for Activators of Cytochrome P450 3A4 (AID 885); note: nearly all actives have a fitted effect of over 65% in size
# Summary of the method: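 Activators are scored by enhanced luminescence from CYP3A4 conversion of luciferin-PPXE (25uM, equal to KM) to luciferin, after 60 min at RT with an NADPH-regenerating system.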
# [3] = molecular target: Cytochrome P450 2D6 (Homo sapiens) (UniProt P10635); assay: qHTS Assay for Inhibitors and Substrates of Cytochrome P450 2D6 (AID 891); note: nearly all actives have a fitted effect of over 60% in size; note: potency is the fitted concentration of half-maximal effect;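 for activity change, negative = inhibition: luciferin methyl ether substrate demethylated by CYP2D6 with NADPH regeneration; % is set by controls: 0 for no effect and ±100 for the full control effect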
# Summary of the method: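 Luminescent read-out of luciferin formed by 5 nM human CYP2D6 demethylating 30 uM Luciferin-ME EGE (Km level) over 60 min at room temperature after NADPH regeneration addition. Data normalized to full inhibition by 1.43 uM quinidine.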
# [4] = molecular target: Cytochrome P450 2C19 (Homo sapiens) (UniProt P33261); assay: qHTS Assay for Inhibitors and Substrates of Cytochrome P450 2C19 (AID 899); note: nearly all actives have a fitted effect of over 60% in size; note: potency is the fitted concentration of half-maximal effect
# Summary of the method: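 NADPH-dependent conversion of Luciferin-H EGE (10uM, at KM) by 5nM enzyme in 50mM KPO4, 60 min at 37C following 10 min compound preincubation. Stopped with luciferin detection buffer; luminescence read after 20 min.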
# Sequence of Cytochrome P450 2C19 (Homo sapiens) (P33261 whole entry, looked up): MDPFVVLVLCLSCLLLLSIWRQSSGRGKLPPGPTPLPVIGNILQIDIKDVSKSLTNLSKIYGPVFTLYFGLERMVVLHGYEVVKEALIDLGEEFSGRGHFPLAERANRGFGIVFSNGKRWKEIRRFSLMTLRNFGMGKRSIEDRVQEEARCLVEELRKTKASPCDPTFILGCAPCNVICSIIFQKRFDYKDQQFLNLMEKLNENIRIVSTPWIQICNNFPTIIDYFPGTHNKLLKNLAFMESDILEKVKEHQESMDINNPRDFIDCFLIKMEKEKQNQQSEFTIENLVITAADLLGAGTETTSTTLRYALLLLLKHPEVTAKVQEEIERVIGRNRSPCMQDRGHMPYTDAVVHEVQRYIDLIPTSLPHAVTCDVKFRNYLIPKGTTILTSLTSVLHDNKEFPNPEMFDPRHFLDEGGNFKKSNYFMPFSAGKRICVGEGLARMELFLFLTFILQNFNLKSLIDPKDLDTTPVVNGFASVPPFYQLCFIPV
# Sequence of Cytochrome P450 3A4 (Homo sapiens) (P08684 whole entry, looked up): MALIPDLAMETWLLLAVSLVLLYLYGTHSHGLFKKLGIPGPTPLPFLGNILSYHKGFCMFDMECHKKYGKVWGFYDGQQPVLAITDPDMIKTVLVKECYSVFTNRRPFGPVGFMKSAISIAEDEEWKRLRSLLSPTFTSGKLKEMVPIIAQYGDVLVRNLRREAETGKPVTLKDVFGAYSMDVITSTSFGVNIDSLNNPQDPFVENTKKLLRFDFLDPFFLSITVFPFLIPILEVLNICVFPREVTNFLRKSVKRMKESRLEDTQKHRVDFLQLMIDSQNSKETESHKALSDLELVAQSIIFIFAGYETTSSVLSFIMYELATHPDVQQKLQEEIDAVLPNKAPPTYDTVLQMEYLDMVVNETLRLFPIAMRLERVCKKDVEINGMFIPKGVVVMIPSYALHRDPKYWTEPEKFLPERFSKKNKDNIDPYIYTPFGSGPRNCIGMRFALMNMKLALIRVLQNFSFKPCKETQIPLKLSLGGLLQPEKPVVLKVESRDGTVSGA
# Sequence of Cytochrome P450 2D6 (Homo sapiens) (P10635 whole entry, looked up): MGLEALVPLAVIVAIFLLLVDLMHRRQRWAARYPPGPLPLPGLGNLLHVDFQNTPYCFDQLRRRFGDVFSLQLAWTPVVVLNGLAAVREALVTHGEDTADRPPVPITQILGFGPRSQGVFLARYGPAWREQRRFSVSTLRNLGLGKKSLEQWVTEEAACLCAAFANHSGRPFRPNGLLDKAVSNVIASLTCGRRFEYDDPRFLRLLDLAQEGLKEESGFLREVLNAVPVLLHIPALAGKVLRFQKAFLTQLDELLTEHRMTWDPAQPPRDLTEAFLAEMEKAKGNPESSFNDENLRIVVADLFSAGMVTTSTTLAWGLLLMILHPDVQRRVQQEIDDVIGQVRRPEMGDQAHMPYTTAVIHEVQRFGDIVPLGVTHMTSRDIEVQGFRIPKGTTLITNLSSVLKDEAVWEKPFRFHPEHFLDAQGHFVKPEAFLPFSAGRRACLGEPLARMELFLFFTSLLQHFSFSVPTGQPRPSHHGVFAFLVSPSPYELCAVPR
smiles,measurement,setting,value
C=CCOC(=O)C(C(C)=O)C(NC(=O)OC)c1cccc(F)c1 (stereo unspecified),Potency,[1],0.0794 µM (active)
same,"activity change, positive = activation",[2],-72.4% [at 11.4 µM]
same,Potency,[3],inactive
same,Potency,[4],0.1 µM (active)
COC(=O)C/C=C\[C@@H](C)[C@@H](/C=N\OC[C@@H](O)COCc1ccco1)NS(=O)(=O)c1ccc(C)cc1,Potency,[1],3.16 µM (active)
same,"activity change, positive = activation",[2],-107% [at 11.4 µM]
Cc1ccc(S(=O)(=O)N[C@@H]2COC(=O)C/C=C\[C@H](C)COC(=O)N[C@@H](C)C(=O)C/C=C\[C@H]2C)cc1,Potency,[1],3.16 µM (active)
same,"activity change, positive = activation",[2],-86.3% [at 11.4 µM]
COc1ccc(C#CC2C=CC(Oc3cc(C)cc(C)c3)C(CO)O2)cc1 (stereo unspecified),Potency,[1],1.58 µM (active)
same,"activity change, positive = activation",[2],-94.5% [at 11.4 µM]
same,Potency,[3],3.98 µM (active)
same,Potency,[4],0.0631 µM (active)
CCOC(=O)OCC1OC(C#Cc2ccccc2)C=CC1OC(=O)OCC (stereo unspecified),Potency,[1],3.98 µM (active)
same,"activity change, positive = activation",[2],-79.4% [at 11.4 µM]
same,Potency,[3],inactive
same,Potency,[4],2.51 µM (active)
CCCCC#CC1C=CC(Oc2cc(OC)c(OC)c(OC)c2)C(COC(=O)OCC)O1 (stereo unspecified),Potency,[1],2.51 µM (active)
same,"activity change, positive = activation",[2],-83.6% [at 11.4 µM]
same,Potency,[3],inactive
same,Potency,[4],inactive
COc1cccc([C@H]2Oc3ccc(OC)cc3/C(=N\O[C@@H]3O[C@H](COC(C)=O)[C@H](OC(C)=O)[C@H](OC(C)=O)[C@H]3OC(C)=O)[C@@H]2O)c1,Potency,[1],3.16 µM (active)
same,"activity change, positive = activation",[2],-77% [at 11.4 µM]
same,Potency,[3],3.16 µM (active)
CCC1=C2CC[C@H]3C(=O)N(c4ccccc4)C(=O)[C@H]3[C@H]2[C@@]2(C)C(=NCC3CC3)OC(=O)N2C1=O,Potency,[1],10 µM (active)
same,Potency,[2],inactive
C=CCC1C=CC(Oc2ccc(F)cc2C)C(CO)O1 (stereo unspecified),Potency,[1],3.98 µM (active)
same,"activity change, positive = activation",[2],-81.3% [at 11.4 µM]
same,Potency,[3],inactive
same,Potency,[4],0.251 µM (active)
COc1ccc(O[C@H]2C=C[C@@H](c3ccccc3)O[C@@H]2CO/N=C(\C)CCN2CCCc3nc(C)c(C)cc32)cc1,Potency,[1],3.16 µM (active)
same,"activity change, positive = activation",[2],-63.6% [at 11.4 µM]
same,Potency,[3],3.16 µM (active)
same,Potency,[4],0.398 µM (active)
COC(=O)[C@@H]1CC[C@H](C)[C@@H](c2ccc(C)cc2)N1C(=O)c1ccc(/C=N\OC[C@@H](C)[C@H](OCc2ccccc2)C(C)C)cc1,Potency,[1],3.98 µM (active)
same,"activity change, positive = activation",[2],-66.5% [at 11.4 µM]
same,Potency,[3],3.98 µM (active)
CCC1=C2CC[C@H]3C(=O)N(CC(=O)OC)C(=O)[C@H]3[C@H]2[C@@]2(Cc3ccccc3)C(=NCCc3c[nH]c4ccccc34)OC(=O)N2C1=O,Potency,[1],1.26 µM (active)
same,Potency,[2],inactive
COc1ccc(O[C@H]2C=C[C@@H](c3ccccc3)O[C@H]2COC(=O)CC/C(C)=N/O[C@@H]2O[C@H](COC(C)=O)[C@H](OC(C)=O)[C@H](OC(C)=O)[C@H]2OC(C)=O)cc1,Potency,[1],5.01 µM (active)
same,"activity change, positive = activation",[2],-91.6% [at 11.4 µM]
same,Potency,[3],3.16 µM (active)
same,Potency,[4],1.58 µM (active)
CO/N=C(/C)CCC(=O)OC[C@@H]1O[C@H](C#Cc2ccccc2)C=C[C@@H]1Oc1ccc(C)cc1,Potency,[1],3.98 µM (active)
same,"activity change, positive = activation",[2],-90.5% [at 11.4 µM]
same,Potency,[3],inactive
same,Potency,[4],3.98 µM (active)
Cc1ccc(S(=O)(=O)N[C@H]2COC(=O)C/C=C\[C@H](C)[C@@H](NS(=O)(=O)c3ccc(C)cc3)COC(=O)C/C=C\[C@@H]2C)cc1,Potency,[1],3.98 µM (active)
same,"activity change, positive = activation",[2],-90.7% [at 11.4 µM]
CCC1=C(OC(=O)N(CC)CC)N2C(=O)OC(=NCCOC)[C@]2(C)[C@H]2C1=CC[C@H]1C(=O)N(CC(=O)OC)C(=O)[C@H]12,Potency,[1],10 µM (active)
same,Potency,[2],inactive
CCC1=C(OC(=O)N(CC)CC)N2C(=O)OC(=NCCc3c[nH]c4ccccc34)[C@]2(Cc2ccccc2)[C@H]2C1=CC[C@H]1C(=O)N(c3ccccc3)C(=O)[C@H]12,Potency,[1],6.31 µM (active)
same,Potency,[2],inactive
COc1ccc(/C=C/C2=CC3(C)CC2(C)C(c2ccc(OC)cc2)CC3=O)cc1 (stereo unspecified),Potency,[3],inactive
C/C(CCN1CCCc2nc(C)c(C)cc21)=N\OC[C@@H](C)[C@H](OCc1ccccc1)C(C)C,"activity change, positive = activation",[2],-46.3% [at 11.4 µM]
COC(=O)NC(/C(C(=O)OC)=C(\C)NCc1ccccc1)c1ccc(Cl)cc1 (stereo unspecified),"activity change, negative = inhibition",[1],-24.6% [at 11.4 µM]
same,Potency,[4],5.01 µM (active)
